Results reported in the supplement of paper PMC4466140.

Each binder was assayed against ScBbc1 (assay: SPOT peptide array binding signal intensity (averaged, normalized) (arbitrary units (background-subtracted, floor 0; scale differs between SH3 domains)); higher = stronger binding of the SH3 domain to the peptide).
In short: (§1)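 E. coli BL21(DE3) was used to express GST-fused SH3 domains from four yeast species, which were then purified on glutathione Sepharose. These were incubated at 10 μg/ml in TBS-based blocking buffer overnight at 4°C on cellulose membranes carrying synthetic 15-mer peptides, in which cysteines were replaced by serines. Binding signal is the replicate average of normalized, background-subtracted spot intensity, in arbitrary units that differ between domains.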

Binder	SPOT peptide array binding signal intensity
NFKRLLPRDPSEKSS	≤ 0

Each binder was assayed against ScBem1-D1 in the same assay as above.
In short: as §1

Binder	SPOT peptide array binding signal intensity
NFKRLLPRDPSEKSS	27

Each binder was assayed against ScBzz1-D1 in the same assay as above.
In short: as §1

Binder	SPOT peptide array binding signal intensity
NFKRLLPRDPSEKSS	21

The binders below were run against ScBzz1-D2 in the same assay as above.
In short: as §1

Binder	SPOT peptide array binding signal intensity
NFKRLLPRDPSEKSS	18

What follows are binders tested against ScCyk3 in the same assay as above.
In short: as §1

Binder	SPOT peptide array binding signal intensity
NFKRLLPRDPSEKSS	105

The binders below were run against ScFus1 in the same assay as above.
In short: as §1

Binder	SPOT peptide array binding signal intensity
NFKRLLPRDPSEKSS	308

These binders were tested against ScHof1 in the same assay as above.
In short: as §1

Binder	SPOT peptide array binding signal intensity
NFKRLLPRDPSEKSS	3

What follows are binders tested against ScHse1 in the same assay as above.
In short: as §1

Binder	SPOT peptide array binding signal intensity
NFKRLLPRDPSEKSS	2620

What follows are binders tested against ScLsb1 in the same assay as above.
In short: as §1

Binder	SPOT peptide array binding signal intensity
NFKRLLPRDPSEKSS	1

The binders below were run against ScLsb2 in the same assay as above.
In short: as §1

Binder	SPOT peptide array binding signal intensity
NFKRLLPRDPSEKSS	2

The binders below were run against ScLsb3 in the same assay as above.
In short: as §1

Binder	SPOT peptide array binding signal intensity
NFKRLLPRDPSEKSS	83.5

These binders were tested against ScLsb4 in the same assay as above.
In short: as §1

Binder	SPOT peptide array binding signal intensity
NFKRLLPRDPSEKSS	1

What follows are binders tested against ScMyo3 in the same assay as above.
In short: as §1

Binder	SPOT peptide array binding signal intensity
NFKRLLPRDPSEKSS	2

Each binder was assayed against ScMyo5 in the same assay as above.
In short: as §1

Binder	SPOT peptide array binding signal intensity
NFKRLLPRDPSEKSS	4.5

Each binder was assayed against ScNbp2 in the same assay as above.
In short: as §1

Binder	SPOT peptide array binding signal intensity
NFKRLLPRDPSEKSS	35.5

What follows are binders tested against ScPex13 in the same assay as above.
In short: as §1

Binder	SPOT peptide array binding signal intensity
NFKRLLPRDPSEKSS	3.5

The binders below were run against ScRvs167 in the same assay as above.
In short: as §1

Binder	SPOT peptide array binding signal intensity
NFKRLLPRDPSEKSS	16.2

Each binder was assayed against ScSho1 in the same assay as above.
In short: as §1

Binder	SPOT peptide array binding signal intensity
NFKRLLPRDPSEKSS	1040

What follows are binders tested against ScSla1-D1-D2 in the same assay as above.
In short: as §1

Binder	SPOT peptide array binding signal intensity
NFKRLLPRDPSEKSS	35.5

These binders were tested against ScSla1-D3 in the same assay as above.
In short: as §1

Binder	SPOT peptide array binding signal intensity
NFKRLLPRDPSEKSS	0.5

What follows are binders tested against SpAbp1-D1 in the same assay as above.
In short: as §1

Binder	SPOT peptide array binding signal intensity
NFKRLLPRDPSEKSS	21

These binders were tested against SpBbc1 in the same assay as above.
In short: as §1

Binder	SPOT peptide array binding signal intensity
NFKRLLPRDPSEKSS	1

The binders below were run against SpBzz1-D1 in the same assay as above.
In short: as §1

Binder	SPOT peptide array binding signal intensity
NFKRLLPRDPSEKSS	17.5

What follows are binders tested against SpBzz1-D2 in the same assay as above.
In short: as §1

Binder	SPOT peptide array binding signal intensity
NFKRLLPRDPSEKSS	0.5

What follows are binders tested against SpCyk3 in the same assay as above.
In short: as §1

Binder	SPOT peptide array binding signal intensity
NFKRLLPRDPSEKSS	7

These binders were tested against SpHof1 in the same assay as above.
In short: as §1

Binder	SPOT peptide array binding signal intensity
NFKRLLPRDPSEKSS	283

Each binder was assayed against SpHof1-2 in the same assay as above.
In short: as §1

Binder	SPOT peptide array binding signal intensity
NFKRLLPRDPSEKSS	88

Each binder was assayed against SpHof1-3 in the same assay as above.
In short: as §1

Binder	SPOT peptide array binding signal intensity
NFKRLLPRDPSEKSS	1360

These binders were tested against SpHse1 in the same assay as above.
In short: as §1

Binder	SPOT peptide array binding signal intensity
NFKRLLPRDPSEKSS	2380

The binders below were run against SpLsb1 in the same assay as above.
In short: as §1

Binder	SPOT peptide array binding signal intensity
NFKRLLPRDPSEKSS	≤ 0

Each binder was assayed against SpLsb4 in the same assay as above.
In short: as §1

Binder	SPOT peptide array binding signal intensity
NFKRLLPRDPSEKSS	23

The binders below were run against SpMyo1 in the same assay as above.
In short: as §1

Binder	SPOT peptide array binding signal intensity
NFKRLLPRDPSEKSS	7.25

The binders below were run against SpNbp2 in the same assay as above.
In short: as §1

Binder	SPOT peptide array binding signal intensity
NFKRLLPRDPSEKSS	44

The binders below were run against SpPex13 in the same assay as above.
In short: as §1

Binder	SPOT peptide array binding signal intensity
NFKRLLPRDPSEKSS	5

The binders below were run against SpRvs167 in the same assay as above.
In short: as §1

Binder	SPOT peptide array binding signal intensity
NFKRLLPRDPSEKSS	19.3

These binders were tested against SpSla1-D1-D2 in the same assay as above.
In short: as §1

Binder	SPOT peptide array binding signal intensity
NFKRLLPRDPSEKSS	0.5

What follows are binders tested against SpSla1-D3 in the same assay as above.
In short: as §1

Binder	SPOT peptide array binding signal intensity
NFKRLLPRDPSEKSS	3
